CSC inhib – blocks cancer stem cells; cancer stem cell-like cells viability, luminescence; inhibition, % at 7.5 µM; actives 1.1% (n = 300,000); AID 2717; in the data active means inhibition above about 75%; tested in HMLE shEcad cells
SKKanGAS inh – inhibitors of SKKanGAS S. pyogenes growth in kanamycin (SK-promoter or general growth effect). actives 1.3% (n = 300,000). AID 1662. inhibition, % at 7.5 µM. BacTiter-Glo, 6 h;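 active means mean replicate score, as percent of positive control median, at least 50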;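 further: strain carries kanamycin resistance gene driven by streptokinase promoter and grows in 40 µg/ml kanamycin; loss of luminescence reflects streptokinase promoter inhibition or plain growth inhibition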
NR3A LBD binder – modulators (binders) of human NR3A ligand-binding domain; NR3A LBD differential scanning fluorimetry, Tm shift; 0% = protein alone, 100% = glycine-bound protein; AID 1259313; Tm shift relative to glycine control, % at 25 µM; actives 2.5% (n = 340,000);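 active means melting temperature shift of at least 10% of the positive control shift, at one fixed dose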
Beta cell apopt – blocks beta cell apoptosis; INS-1E cytokine-induced death, ATP luminescence, 48 h; percent of positive-control rescue, neutral wells zero; protection from apoptosis, % (concentration not given with the values); actives 0.8% (n = 300,000);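 active means Every replicate reaches about 75%, or at least half do and their mean reaches it too, limit read from the data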;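 further: higher means more ATP so stronger rescue from cytokine killing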
Mdm2-MdmX inh – disrupts the human Mdm2-MdmX interaction | SaOS-2 split-luciferase Mdm2/MdmX complementation, luminescence | inhibition, % at 8 µM | actives 3% (n = 330,000) | AID 485346;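 active means inhibition of at least 50% at 8 µM in the primary screen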
MPTP block – blocks calcium-induced mitochondrial swelling | isolated mouse mitochondria, Ca2+ swelling absorbance, 30 min | inhibition, % at 10 µM | actives 1.4% (n = 360,000);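 active means inhibition of 50% or more, scaled per plate between neutral and stimulator controls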
Hits are given with their value; i = inactive; ? = inconclusive; nt = no result given. Only some compounds are listed: those with a hit (about 6.9% of all), similar ones and a draw of the others.

SMILES	CSC inhib	SKKanGAS inh	NR3A LBD binder	Beta cell apopt	Mdm2-MdmX inh	MPTP block
Cc1ccc(N2C(=O)N3[C@H](c4ccc(Cl)cc4)[C@@H]4C(=O)N(C5CCCCC5)C(=O)[C@@H]4[C@]3(Cc3ccccc3)C2=O)cc1	i	i	i	i	i	i
CC(/C=N/NC(=O)COc1ccccc1C)=N\NC(=O)COc1ccccc1C	i	i	12.5	i	i	i
O=C(O)CN1C(=O)C=CC1=O	nt	nt	nt	nt	nt	i
Cc1c(C(=O)NNC(=O)c2ccccc2O)oc2ccc(Br)cc12	i	107.6	i	i	nt	i
CCCN(CCC)Cc1c(C(=O)N/N=C/c2ccc(Br)cc2)nnn1-c1nonc1N	i	i	22	i	i	i
CN1/C(=C\C=C2/SC(=S)NC2=O)C(C)(C)c2ccccc21	i	i	i	99	i	i
COc1ccc(OCc2cc(=O)c3ccc4c(c3o2)C=CC(C)(C)O4)cc1OC	i	nt	i	i	i	i
O=S(=O)(NC1=NCCC1)c1cccc(NS(=O)(=O)c2ccc(OC(F)(F)F)cc2)c1	i	i	i	i	i	i
O=C(COC(=O)C1CCN(c2ccc(C(F)(F)F)cn2)CC1)Nc1ccc(Cl)cc1	i	i	24.2	i	i	i
COc1ccc(/C=N/NC(=O)c2ccc(COCC(F)(F)C(F)F)cc2)cc1	i	i	12	i	i	i
Cc1cccc(NC(=O)c2c([N+](=O)[O-])c(C(C)(C)C)nn2C)c1	i	i	i	i	i	i
CN(C)c1ccc(/C=C2\CCC/C(=C\c3ccccc3)C2=O)cc1	86.3	i	i	i	nt	i
Cn1cccc1-c1cc(C(=O)N/N=C/c2ccc([N+](=O)[O-])cc2)[nH]n1	i	i	27.9	i	i	i
CCOc1cccc(C(=O)Nc2ccc(NC(=O)c3cc4ccccc4o3)c(OC)c2)c1	i	i	i	i	i	i
Cc1ccc(-n2[nH]c(C)c(/C=C3/C=Nc4ccccc43)c2=O)cc1C	i	i	14.5	i	i	i
Cc1ccc(-n2c(-c3ccc(Br)cc3)c[n+]3c2CCc2ccc4cccnc4c2-3)cc1	i	81	i	133	nt	i
Cc1c(Cc2ccccc2)sc(/N=C/c2c(O)ccc3ccccc23)c1C(N)=O	98	i	12	i	i	i
COc1cccc(C=C(C(C)=O)C(=O)c2ccccc2)c1	nt	nt	nt	nt	nt	i
CCn1cc(C(=O)NC(C)C)c(=O)c2cc(F)c(N3CCN(C(=O)c4ccco4)CC3)cc21	i	i	12	i	i	i
COc1cc([N+](=O)[O-])ccc1NC(=O)Nc1ccc2c(c1)OCCO2	i	i	i	i	i	i
COc1cc(/C=C2/SC(=S)NC2=O)ccc1OS(=O)(=O)c1ccc(C)cc1	102	i	i	i	i	i
O=C1C(Oc2ccccc2)C(c2cccs2)N1Cc1ccc2c(c1)OCO2 (centres undefined)	i	i	i	i	i	i
Cc1c(C(=O)NN2CCCCC2)nn(-c2ccc(Cl)cc2Cl)c1-c1ccc(I)cc1	101	i	nt	i	nt	nt
O=C1COC(c2ccccc2)C2CCCCN12 (centres undefined)	i	i	16	i	i	i
O=C(NN=Cc1ccc2c(c1)CCC2)c1cccc([N+](=O)[O-])c1	nt	nt	nt	nt	nt	i
SMILES	CSC inhib	SKKanGAS inh	NR3A LBD binder	Beta cell apopt	Mdm2-MdmX inh	MPTP block
Fc1cccc2sc(Nc3nnc(-c4ccco4)o3)nc12	i	72	i	i	i	i
NC(=O)c1nn(-c2ccccc2)nc1NC(=O)CN1CCCC1	i	i	i	i	i	i
OC[C@@H]1[C@@H](c2ccc(Cl)cc2)C(c2ccc(F)cc2)=NN1c1ccccc1	nt	nt	30	nt	i	i
CCOc1ccc(/C=N/NC(=O)c2cc(-c3cccn3C)n[nH]2)cc1	i	i	21.9	i	i	i
NS(=O)(=O)c1ccc(N=Nc2c(O)ccc3ccccc23)cc1	i	i	i	i	i	i
CN(C)CCCn1c(N)c(C#N)c2nc3ccccc3nc21	i	i	i	i	i	i
Cc1ccsc1/C=C/C1=Cc2c(sc(NC(=O)CSc3n[nH]c(N)n3)c2C#N)C(C)(C)C1	i	i	10	nt	i	i
Cc1ccc(NC(=O)CSc2nnc(NC(=O)C3CC3)s2)cc1C	i	i	20.7	i	i	i
CCOC(=O)c1cnc(-n2nc(C)cc2C)nc1NNc1nc(C)cc(C)n1	i	80.4	i	i	i	i
CC1Oc2ccccc2N(CC(=O)NC2CCCCC2)C1=O (centres undefined)	i	i	i	i	i	i
Cc1ccc(CN(C)C(=O)c2ccc(S(=O)(=O)N(C)c3ccccc3)cc2)o1	nt	nt	22	nt	i	i
CCOC(=O)/C(C#N)=C\c1cc(OC)c(OC)cc1[N+](=O)[O-]	nt	i	i	i	i	i
CC(=O)Nc1ccc(C2CC(c3ccc(Cl)cc3)=NN2c2ccccc2)cc1 (centres undefined)	?	i	15	i	i	i
COc1ccc(C(=O)N=S2CCN(C(=O)c3ccc(Cl)cc3)CC2)cc1	i	i	i	i	i	i
COc1cc2nc(SCc3ccc(Cl)cc3Cl)n(Cc3cccs3)c(=N)c2cc1OC	i	i	22.1	i	i	i
Cc1cc(=O)[nH]c2cc(O)ccc12	i	i	i	i	i	i
O=C(C1CCCCC1)N1C[C@H](O)[C@@H](n2cc(-c3ccc(F)cc3)nn2)C[C@@H]1c1ccccc1	nt	nt	nt	nt	nt	i
COCCCNC(=O)C1CCC(CNS(=O)(=O)c2ccc3c(c2)N(C(C)=O)CCO3)CC1 (centres undefined)	i	i	i	i	i	i
O=C(NNC(=O)c1cccc2ccccc12)c1ccc(-c2ccccc2)cc1	i	i	i	i	i	i
O=S(=O)(NC1CCN(S(=O)(=O)c2ccc3c(c2)OCCO3)C1)c1c(F)cccc1F (centres undefined)	i	nt	i	i	i	i
COc1ccccc1CNC(=O)Cc1csc(NC(=O)Nc2ccccc2OC)n1	nt	i	i	i	i	i
CCOC(=O)c1oc2ccccc2c1COC(=O)CNC(=O)c1ccc(C)cc1	i	i	i	i	i	i
CCOC(=O)c1ccc(NC(=O)COC)cc1	i	i	i	i	i	i
COc1cccc(C2c3cc4c(cc3OC(N3CCCC3)C2C)OCO4)c1O (centres undefined)	nt	nt	15	nt	nt	i
OCCNc1ncnc2c1cnn2Cc1ccccc1	i	i	i	i	nt	i
SMILES	CSC inhib	SKKanGAS inh	NR3A LBD binder	Beta cell apopt	Mdm2-MdmX inh	MPTP block
COc1ccccc1NC(=O)CSc1nnc(C2CCCCC2)n1C	i	i	i	i	i	i
Fc1ccccc1-c1nc(-c2ccc(Cl)cc2)no1	i	i	21	i	i	i
COc1ccc2c(c1)c(C(C)=O)c(C)n2-c1ccccc1OC	i	i	i	i	i	i
O=C(O)c1cccc(Nc2nc3ccccc3nc2NS(=O)(=O)c2ccccc2)c1	i	nt	i	i	i	i
COc1ccc(-c2n[nH]c(C)c2-c2cnn(-c3ccccc3)c2)c(O)c1C	i	i	24	i	i	i
Cc1ccc(-c2nc(CS(=O)CC(=O)NCc3ccc4c(c3)OCO4)c(C)o2)cc1 (centres undefined)	76	i	i	i	i	i
O=C(NCCc1ccc(F)cc1)C1CCN(C(=O)Nc2ccccc2)CC1	nt	nt	i	i	i	i
O=[N+]([O-])c1ccc(Nc2nc(NC3CCCCC3)nc(N3CCCC3)n2)cc1	nt	83	i	i	i	i

Screens (PubChem)
